# System: TLK1
# Details: concentration: 1 μM, replicates: in singlicate; n = 1
# 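Note: KINOMEscan kinase panel screen.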
row,SMILES,%Inh
1,Cl.Nc1ncnc2occ(-c3ccc(NC(=O)Nc4cc(C(F)(F)F)ccc4F)cc3)c12 [SB-707548],14%
2,O=C(NOCC1CC1)c1ccc(F)c(F)c1Nc1ccc(I)cc1Cl,3%
3,CCc1ccnc(/C=C/c2n[nH]c3cc(Sc4ccccc4C(=O)NC)ccc23)c1,0%
4,CN1c2ccc(CNc3ccc(F)cc3)cc2-c2c(cnn2C)S1(=O)=O,16%
5,COc1cc2c(cc1OC[C@@H](O)CO)ncc1c3ccc(C#N)cc3[nH]c21,11%
6,COc1ccc(S(=O)(=O)NC2CCN(c3cc(C)nc(Nc4cccc(C#N)c4)n3)CC2)cc1.O=C(O)C(F)(F)F [GSK1653539],8%
7,Cc1ccc(NC(=O)c2ccnc(N3CCN(C)CC3)c2)cc1-c1ccc(C(=O)NCC2CC2)cc1 [GW775604],0%
8,Cc1c2ccc(N(C)c3ccnc(Nc4cccc(S(N)(=O)=O)c4)n3)cc2nn1Cc1ccccc1.Cl.Cl [GW787226],0%
9,CC(=O)Nc1ccc(COc2ccc(Nc3ccnc4cc(-c5ccccn5)ccc34)cc2)cc1.Cl [GW440148],38%
10,Cc1nnc(-c2ccc3occ(-c4ccc(C(C)O)cc4)c3c2)o1 (centres unmarked),0%
11,CNc1ncnc2[nH]ncc12 [SKF-18355],0%
12,Cn1cc(-c2ccc3c(c2)CCN3C(=O)Cc2ccccc2Cl)c2c(N)ncnc21 [GSK2608885],29%
13,Cc1cccc(-c2nc(-c3ccc(S(C)(=O)=O)cc3)sc2-c2ccncc2)c1,13%
14,O=C1NC(=O)C(N2CCc3ccccc32)=C1c1cccc(Cl)c1 [SB-408010],10%
15,Cc1cccc(Cn2ccn3c(=O)cc(N4CCOCC4)nc23)c1 [GSK2297542],16%
16,Cl.Oc1cccc(Nc2ccnc3cc(-c4ccncc4)ccc23)c1 [GW494601],0%
17,O=c1cc(N2CCOCC2)nc2n(Cc3cccc(F)c3)ccn12 [GSK2297430],6%
18,CC(C)(C)n1cnc2c(N)ncnc21 [SKF-97359],67%

row,SMILES,%Inh
1,Fc1ccc(-c2nn3c(OCC(F)(F)F)cccc3c2-c2ccncc2)cc1 [GW514784],0%
2,CSc1ccc(-c2cc3ncnc(SCC(=O)O)c3s2)cc1,2%
3,[2H]C([2H])(c1cccc(C(F)(F)F)c1C)n1ccn2c(=O)nc(N3CCOCC3)cc12 [GSK2336394],0%
4,Cc1ccc(C(=O)NCC(N)=O)cc1-n1c(C)cc(OCc2ccc(F)cc2F)c(Br)c1=O,0%
5,COc1cc2ncn(-c3cc(OCc4sccc4Cl)c(C(N)=O)s3)c2cc1OC [GSK448459],0%
6,O=C(NCCNc1ccnc(Nc2ccc(F)cc2)n1)c1cc2ccccc2s1 [GSK1379874],0%
7,O=C(NCCNc1ccnc(Nc2ccc(F)cc2)n1)Nc1ccccc1F [GSK1379880],2%
8,CCn1cnc2c(N)ncnc21 [GW345098],22%
9,Cc1cn2c(=O)cc(N3CCOCC3)nc2n1Cc1cccc(Cl)c1Cl [GSK2334006],17%
10,CN(C(=O)c1ccc(-c2cc(-c3c[nH]nc3-c3ccccn3)ccn2)cc1)C1CCOCC1 [GW810083],0%
11,COC(=O)Nc1nc2cc(Oc3ccc(NC(=O)Nc4cc(F)ccc4F)cc3)ccc2[nH]1.Cl [GW701424],0%
12,COc1ccc(CNC(=O)NC2CCN(c3ccnc(Nc4ccc(OC)cc4)n3)C2)cc1 (centres unmarked) [GSK1379727],0%
13,Cc1cccc(-c2nc(Nc3ccc4ncsc4c3)c3ccccc3n2)n1 [GW867588],0%
14,NS(=O)(=O)c1cccc(-c2ccc3ncc(N4CCOCC4)nc3c2)c1 [GSK1535721],9%
15,C[C@@H](Oc1cc(-n2cnc3ccc(NC(=O)NC(C)(C)C)cc32)sc1C(N)=O)c1ccccc1Cl [GSK346294],21%
16,COc1ccc(Nc2nccc(N3CCC(NC(=O)Nc4cccc(C(C)=O)c4)C3)n2)cc1 (centres unmarked) [GSK1379731],0%
17,Cc1nnc(-c2ccc3ncc(-c4ccc(S(C)=O)cc4)n3c2)o1 (centres unmarked),23%
